In PubChem BioAssay (Tox21):
Several values for one entry are separate records, joined by “and”; a condition that tells them apart may be missing. Equal values may be shown once. Results filed as inconclusive are left out. A call without a number means that no potency is given here. Where a structure was tested more than once in an assay, its records may differ in their call. Activity calls are given as the source filed them. Calls come from the whole dose curve; as a rule, active = well fitted curve in the direction sought with a large enough effect in the repeat runs; inconclusive = weak or mixed curves; inactive = no such curve, though single readings can be large; an effect the other way counts as inactive or inconclusive. Starred links: 1 amine or outer side, 2 acyl side, 3 side chain; linkers in the order of their positions; H or OH if unused. Positions of bridges follow the written chain, without caps; N, C: chain ends. Non-standard residues stand in square brackets, D forms with d. Residues, ends and D or L forms follow the SMILES beside them. Chains are numbered I, II in the order given. Actinocin(9to1) = Cc1c2oc3c(C)ccc(C(=O)[*:1])c3nc-2c(C(=O)[*:2])c(N)c1=O; NMeV = CN[C@H](C(=O)O)C(C)C; Sar = CNCC(=O)O

Assays:
[1] = Caspase-3/7 induction in CHO-K1 cells by small molecules, qHTS cell viability counter screen (AID 1346979); note: nearly all actives have a fitted effect of over 35% in size; note: potency is the fitted concentration of half-maximal effect
How it was run: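 Cytotoxicity counter screen: CellTiter-Fluor added to compound-treated wild-type CHO-K1 cells at 16 h (37C, 5% CO2), fluorescence measured 1 h later; same wells as caspase-3/7 measurement.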

[2] = Caspase-3/7 induction in CHO-K1 cells by small molecules, qHTS assay (AID 1346980); note: nearly all actives have a fitted effect of over 15% in size; note: potency is the fitted concentration of half-maximal effect
How it was run: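 Wild-type cells were seeded at 1,500 per well and settled 5 hr at 37 C, 5% CO2, then exposed to DMSO-dissolved compounds for 17 hr. Caspase-Glo 3/7 reagent was added, and luminescence was read after 30min at room temperature.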

[3] = Caspase-3/7 induction in HepG2 cells by small molecules, qHTS cell viability counter screen (AID 1346981); note: nearly all actives have a fitted effect of over 30% in size; note: potency is the fitted concentration of half-maximal effect
How it was run: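 Cell viability is measured as a cytotoxicity counter screen alongside the Caspase-Glo 3/7 readout in identical wells. Wild-type HepG2 cells are treated with test compounds for 16 hr at 37 C before CellTiter-Fluor addition and a 1-hr incubation.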

[4] = target: Nuclear receptor subfamily 1 group I member 2 (Homo sapiens) (UniProt O75469); assay: Human pregnane X receptor (PXR) small molecule agonists, qHTS assay (AID 1346982); note: nearly all actives have a fitted effect of over 35% in size; note: potency is the fitted concentration of half-maximal effect
Sequence of Nuclear receptor subfamily 1 group I member 2 (Homo sapiens) (O75469 whole entry, looked up): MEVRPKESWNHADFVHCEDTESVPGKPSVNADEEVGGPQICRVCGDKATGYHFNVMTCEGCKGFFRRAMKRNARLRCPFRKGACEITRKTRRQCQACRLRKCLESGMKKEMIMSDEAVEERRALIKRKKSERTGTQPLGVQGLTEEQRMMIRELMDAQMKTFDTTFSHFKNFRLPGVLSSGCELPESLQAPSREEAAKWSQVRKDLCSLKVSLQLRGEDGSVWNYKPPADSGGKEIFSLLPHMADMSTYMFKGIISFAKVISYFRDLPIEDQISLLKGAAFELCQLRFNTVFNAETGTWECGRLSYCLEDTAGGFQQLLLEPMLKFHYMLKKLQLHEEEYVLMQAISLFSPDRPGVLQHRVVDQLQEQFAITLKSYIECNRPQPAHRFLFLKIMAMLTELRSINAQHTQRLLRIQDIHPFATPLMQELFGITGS
How it was run: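 Cells: HepG2 stably carrying PXR-Luc. Medium held 5% charcoal-stripped FBS. Compounds in DMSO added after 5 hr plating, incubated 24 hr, then luminescence quantified with ONE-Glo.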

[5] = target: Cytochrome P450 2C19 (Homo sapiens) (UniProt P33261); assay: Cytochrome P450 Family 2 Subfamily C Member 19 (CYP2C19) small molecule antagonists: luciferase reporter qHTS assay (AID 1671197); note: nearly all actives have a fitted effect of over 65% in size; note: potency is the fitted concentration of half-maximal effect
Sequence of Cytochrome P450 2C19 (Homo sapiens) (P33261 whole entry, looked up): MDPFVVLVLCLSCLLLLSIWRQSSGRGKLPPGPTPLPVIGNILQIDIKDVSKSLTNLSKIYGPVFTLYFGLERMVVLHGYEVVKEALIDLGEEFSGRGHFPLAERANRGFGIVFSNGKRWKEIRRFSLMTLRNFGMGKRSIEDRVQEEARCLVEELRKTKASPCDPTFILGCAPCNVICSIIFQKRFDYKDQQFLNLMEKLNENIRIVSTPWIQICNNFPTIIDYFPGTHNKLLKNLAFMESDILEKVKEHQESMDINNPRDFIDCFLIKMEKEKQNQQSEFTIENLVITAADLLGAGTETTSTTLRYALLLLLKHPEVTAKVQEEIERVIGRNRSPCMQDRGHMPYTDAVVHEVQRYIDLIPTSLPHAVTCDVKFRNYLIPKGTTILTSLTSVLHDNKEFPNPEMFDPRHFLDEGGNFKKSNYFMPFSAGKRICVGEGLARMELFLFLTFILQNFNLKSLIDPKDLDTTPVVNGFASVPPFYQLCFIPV
How it was run: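 CYP2C19 P450-Glo, 1536-well qHTS. Cpd + enzyme/proluciferin substrate 10 min RT; + NADPH regen, 37C 1 h; stop with luciferin detection reagent, 20 min RT, luminescence (RLU). Pos ctrl ketoconazole.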

[6] = target: Cytochrome P450 1A2 (Homo sapiens) (UniProt P05177); assay: Cytochrome P450 Family 1 Subfamily A Member 2 (CYP1A2) small molecule antagonists: luciferase reporter qHTS assay (AID 1671199); note: nearly all actives have a fitted effect of over 50% in size; note: potency is the fitted concentration of half-maximal effect
Sequence of Cytochrome P450 1A2 (Homo sapiens) (P05177 whole entry, looked up): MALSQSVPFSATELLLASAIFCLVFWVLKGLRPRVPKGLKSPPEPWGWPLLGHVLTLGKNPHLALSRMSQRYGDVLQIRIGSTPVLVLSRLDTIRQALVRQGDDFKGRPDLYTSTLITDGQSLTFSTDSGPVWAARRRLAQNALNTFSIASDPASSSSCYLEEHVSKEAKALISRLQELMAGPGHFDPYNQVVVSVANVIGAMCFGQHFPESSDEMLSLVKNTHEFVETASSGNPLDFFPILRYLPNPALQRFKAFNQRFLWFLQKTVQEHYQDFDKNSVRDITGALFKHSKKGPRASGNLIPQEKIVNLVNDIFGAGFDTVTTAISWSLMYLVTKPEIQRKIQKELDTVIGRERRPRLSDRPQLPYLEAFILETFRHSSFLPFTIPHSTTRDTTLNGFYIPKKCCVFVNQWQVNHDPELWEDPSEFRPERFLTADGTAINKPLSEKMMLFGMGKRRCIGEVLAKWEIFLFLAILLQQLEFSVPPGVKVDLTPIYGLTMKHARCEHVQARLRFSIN
How it was run: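 Compounds were incubated with CYP1A2 and a luminogenic proluciferin substrate for 10 min at room temperature before the reaction was started with NADPH regeneration solution. After 1 h, detection reagent was added and light output, proportional to CYP activity, was recorded.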

[7] = target: Voltage-gated inwardly rectifying potassium channel KCNH2 (Homo sapiens) (UniProt Q12809); assay: Human Ether-a-go-go-Related Gene (hERG) channel small molecule antagonists: fluorescence cell-based qHTS assay (AID 1671200); note: nearly all actives have a fitted effect of over 50% in size; note: potency is the fitted concentration of half-maximal effect
Sequence of Voltage-gated inwardly rectifying potassium channel KCNH2 (Homo sapiens) (Q12809 whole entry, looked up): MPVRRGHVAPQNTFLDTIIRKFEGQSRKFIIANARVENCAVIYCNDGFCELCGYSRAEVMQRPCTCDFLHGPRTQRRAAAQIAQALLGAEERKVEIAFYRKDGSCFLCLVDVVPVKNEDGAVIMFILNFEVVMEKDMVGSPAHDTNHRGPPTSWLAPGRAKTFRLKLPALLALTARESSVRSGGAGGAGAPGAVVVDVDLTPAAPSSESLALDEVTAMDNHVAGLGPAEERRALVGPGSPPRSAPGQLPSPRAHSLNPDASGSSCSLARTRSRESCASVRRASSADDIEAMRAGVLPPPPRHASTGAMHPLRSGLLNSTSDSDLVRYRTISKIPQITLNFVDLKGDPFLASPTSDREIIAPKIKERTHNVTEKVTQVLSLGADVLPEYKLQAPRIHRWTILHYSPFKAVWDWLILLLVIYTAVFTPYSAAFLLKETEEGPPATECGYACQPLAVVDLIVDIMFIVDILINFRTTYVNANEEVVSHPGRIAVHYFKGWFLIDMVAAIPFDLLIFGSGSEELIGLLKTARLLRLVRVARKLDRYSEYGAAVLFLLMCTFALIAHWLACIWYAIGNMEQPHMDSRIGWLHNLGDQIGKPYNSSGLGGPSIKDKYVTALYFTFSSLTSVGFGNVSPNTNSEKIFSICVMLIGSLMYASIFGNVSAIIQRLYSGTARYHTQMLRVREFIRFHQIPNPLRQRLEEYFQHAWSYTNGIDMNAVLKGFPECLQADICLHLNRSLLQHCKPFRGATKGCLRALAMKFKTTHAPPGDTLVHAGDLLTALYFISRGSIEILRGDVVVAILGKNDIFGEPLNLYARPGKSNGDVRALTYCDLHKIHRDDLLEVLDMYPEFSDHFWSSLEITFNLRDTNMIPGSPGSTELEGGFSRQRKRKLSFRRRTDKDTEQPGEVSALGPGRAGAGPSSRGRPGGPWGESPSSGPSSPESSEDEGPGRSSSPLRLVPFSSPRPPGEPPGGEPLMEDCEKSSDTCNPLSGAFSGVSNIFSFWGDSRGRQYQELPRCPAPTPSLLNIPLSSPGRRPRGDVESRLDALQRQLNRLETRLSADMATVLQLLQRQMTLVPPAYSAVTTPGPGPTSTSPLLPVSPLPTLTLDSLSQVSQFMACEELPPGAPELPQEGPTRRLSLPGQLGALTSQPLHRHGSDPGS
How it was run: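 Thallium flux as potassium surrogate: FluxOR II dye loaded 1 h at room temperature into hERG-expressing U2OS cells, then stimulus buffer added after 10 min. Kinetic 480 nm excitation/540 nm emission read, 2 min.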

[8] = target: Nuclear receptor subfamily 1 group I member 2 (Homo sapiens) (UniProt O75469); assay: CYP3A4 induction through human pregnane X receptor (PXR) by small molecules, qHTS assay (AID 1346984); note: nearly all actives have a fitted effect of over 40% in size
How it was run: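 Quantitative HTS in DPX-2 cells, i.e. HepG2 transfected with PXR response element and CYP3A4-promoter luciferase. Compounds in DMSO incubated 24hr at 37C; then P450-Glo CYP3A4 substrate, 3uM final, 3hr; One-Glo luminescence.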

[9] = target: Nuclear receptor subfamily 1 group I member 2 (Homo sapiens) (UniProt O75469); assay: Human pregnane X receptor (PXR) activation by small molecules, qHTS assay (AID 1346985); note: nearly all actives have a fitted effect of over 40% in size
How it was run: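 DPX-2 cells (HepG2 co-transfected with a PXR response element and a CYP3A4-promoter luciferase construct) were seeded at 2,000 per well, rested 5 hr at 37C, then exposed to DMSO-dissolved compounds for 24 hr. Activation was read as luciferase luminescence.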

[10] = target: Cytochrome P450 2D6 (Homo sapiens) (UniProt P10635); assay: Cytochrome P450 Family 2 Subfamily D Member 6 (CYP2D6) small molecule antagonists: luciferase reporter qHTS assay (AID 1671196); note: nearly all actives have a fitted effect of over 50% in size; note: potency is the fitted concentration of half-maximal effect
Sequence of Cytochrome P450 2D6 (Homo sapiens) (P10635 whole entry, looked up): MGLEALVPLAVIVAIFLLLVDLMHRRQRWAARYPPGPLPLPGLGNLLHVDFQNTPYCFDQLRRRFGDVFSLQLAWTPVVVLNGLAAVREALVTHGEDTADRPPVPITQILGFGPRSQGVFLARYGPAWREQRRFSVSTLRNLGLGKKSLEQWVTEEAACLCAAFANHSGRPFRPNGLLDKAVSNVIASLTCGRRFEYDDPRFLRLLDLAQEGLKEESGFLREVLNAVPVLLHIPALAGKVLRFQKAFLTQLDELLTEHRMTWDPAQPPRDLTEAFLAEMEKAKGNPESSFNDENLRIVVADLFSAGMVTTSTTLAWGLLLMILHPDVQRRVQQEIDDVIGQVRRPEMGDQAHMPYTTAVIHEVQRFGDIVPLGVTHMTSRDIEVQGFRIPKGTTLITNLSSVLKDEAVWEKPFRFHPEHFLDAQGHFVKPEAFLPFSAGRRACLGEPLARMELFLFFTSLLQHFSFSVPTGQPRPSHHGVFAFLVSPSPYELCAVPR
How it was run: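 Enzyme and proluciferin substrate were first combined with test chemical for 10 min at room temperature. Adding NADPH regeneration solution started a 1 h reaction, stopped with luciferin detection reagent and read by luminescence 20 min later.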

[11] = target: Cytochrome P450 2C9 (Homo sapiens) (UniProt P11712); assay: Cytochrome P450 Family 2 Subfamily C Member 9 (CYP2C9) small molecule antagonists: luciferase reporter qHTS assay (AID 1671198); note: nearly all actives have a fitted effect of over 50% in size; note: potency is the fitted concentration of half-maximal effect
Sequence of Cytochrome P450 2C9 (Homo sapiens) (P11712 whole entry, looked up): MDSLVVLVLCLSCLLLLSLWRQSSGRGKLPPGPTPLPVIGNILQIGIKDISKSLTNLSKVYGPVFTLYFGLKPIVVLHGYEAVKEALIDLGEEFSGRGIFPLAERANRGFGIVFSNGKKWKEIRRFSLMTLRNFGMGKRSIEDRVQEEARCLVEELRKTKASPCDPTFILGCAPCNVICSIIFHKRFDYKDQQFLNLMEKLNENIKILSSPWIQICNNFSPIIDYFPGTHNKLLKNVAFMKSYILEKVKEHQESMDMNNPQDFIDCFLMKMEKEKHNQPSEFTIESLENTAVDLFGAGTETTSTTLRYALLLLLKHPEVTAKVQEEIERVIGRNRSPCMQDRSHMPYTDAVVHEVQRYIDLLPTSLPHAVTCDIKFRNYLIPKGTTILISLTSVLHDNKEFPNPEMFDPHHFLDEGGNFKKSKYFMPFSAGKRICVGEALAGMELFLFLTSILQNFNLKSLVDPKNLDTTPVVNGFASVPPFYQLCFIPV
How it was run: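 CYP2C9 activity was measured with a P450-Glo proluciferin substrate. Enzyme–substrate mix was held with compound for 10 min at room temperature, then NADPH regeneration solution was added for 1 h at 37C. Luciferin product was read as luminescence.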

[12] = target: Cytochrome P450 3A4 (Homo sapiens) (UniProt P08684); assay: Cytochrome P450 Family 3 Subfamily A Member 4 (CYP3A4) small molecule antagonists: luciferase reporter qHTS assay (AID 1671201); note: nearly all actives have a fitted effect of over 50% in size; note: potency is the fitted concentration of half-maximal effect
Sequence of Cytochrome P450 3A4 (Homo sapiens) (P08684 whole entry, looked up): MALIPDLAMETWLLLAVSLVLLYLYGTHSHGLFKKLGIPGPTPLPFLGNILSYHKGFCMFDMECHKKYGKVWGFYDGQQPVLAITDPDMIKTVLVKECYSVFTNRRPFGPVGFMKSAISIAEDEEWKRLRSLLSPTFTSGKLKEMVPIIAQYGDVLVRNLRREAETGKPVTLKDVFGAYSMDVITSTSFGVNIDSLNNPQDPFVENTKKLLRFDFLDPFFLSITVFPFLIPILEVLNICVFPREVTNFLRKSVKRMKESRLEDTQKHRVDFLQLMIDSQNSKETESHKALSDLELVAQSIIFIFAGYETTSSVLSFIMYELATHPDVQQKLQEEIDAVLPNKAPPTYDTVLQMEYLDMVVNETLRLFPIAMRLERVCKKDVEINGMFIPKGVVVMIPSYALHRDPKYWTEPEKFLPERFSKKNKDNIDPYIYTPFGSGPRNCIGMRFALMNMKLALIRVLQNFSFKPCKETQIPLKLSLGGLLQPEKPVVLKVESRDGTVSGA
How it was run: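 Recombinant human CYP3A4 converts a proluciferin substrate to luciferin over 1 h at room temperature after NADPH regeneration solution is added (compound preincubated 10 min); detection reagent stops reaction, luminescence read 20 min later as relative units.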

[13] = target: Nuclear receptor subfamily 1 group I member 2 (Rattus norvegicus) (UniProt Q9R1A7); assay: Rat pregnane X receptor (rPXR) activation by small molecules, qHTS assay (AID 1346983); conditions: rPXR luciferase reporter cells, One-Glo luminescence, 24 h; stronger effect = higher value; note: nearly all actives have a fitted effect of over 20% in size
Sequence of Nuclear receptor subfamily 1 group I member 2 (Rattus norvegicus) (Q9R1A7 whole entry, looked up): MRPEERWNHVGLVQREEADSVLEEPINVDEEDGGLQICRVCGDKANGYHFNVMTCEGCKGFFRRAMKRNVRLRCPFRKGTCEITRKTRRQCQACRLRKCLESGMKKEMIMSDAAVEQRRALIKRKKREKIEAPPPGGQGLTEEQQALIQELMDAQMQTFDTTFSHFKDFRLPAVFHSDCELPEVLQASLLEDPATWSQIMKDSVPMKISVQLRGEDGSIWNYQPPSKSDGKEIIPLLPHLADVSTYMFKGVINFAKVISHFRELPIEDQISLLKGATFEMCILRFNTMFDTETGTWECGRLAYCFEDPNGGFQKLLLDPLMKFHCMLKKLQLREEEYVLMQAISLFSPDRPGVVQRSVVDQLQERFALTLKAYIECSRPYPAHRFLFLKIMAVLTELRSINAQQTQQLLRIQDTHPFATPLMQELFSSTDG
How it was run: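 Cell-based rPXR luciferase reporter assay, 2,000 cells per well, rested 5hr at 37 C before compound addition in DMSO, then 24 hr at 37 C. One-Glo reagent was added and luminescence read after 30 min at room temperature.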

SMILES | Potency [1] | Potency [2] | Potency [3] | Potency [4] | Potency [5] | Potency [6] | Potency [7] | Potency [8] | Potency [9] | Potency [10] | Potency [11] | Potency [12] | max activation [13]
NC(N)=NC(=O)Cc1c(Cl)cccc1Cl | inactive | inactive | inactive | inactive | inactive | inactive | inactive |  |  |  |  |  | 
Cc1c2oc3c(C)ccc(C(=O)N[C@@H]4C(=O)N[C@H](C(C)C)C(=O)N5CCC[C@H]5C(=O)N(C)CC(=O)N(C)[C@@H](C(C)C)C(=O)O[C@@H]4C)c3nc-2c(C(=O)N[C@@H]2C(=O)N[C@H](C(C)C)C(=O)N3CCC[C@H]3C(=O)N(C)CC(=O)N(C)[C@@H](C(C)C)C(=O)O[C@@H]2C)c(N)c1=O (I: T[dV]P[Sar][NMeV] / II: T[dV]P[Sar][NMeV]; ester I:1-I:C, II:1-II:C; linker I:N-II:N via Actinocin(9to1)) | 375 nM (active) and 188 nM (active) | 188 nM (active) and 335 nM (active) |  | inactive | inactive | inactive | inactive | inactive | inactive | inactive | inactive | inactive | 
CCCN[C@H]1CCc2nc(N)sc2C1 | inactive | inactive | inactive |  |  |  | inactive |  |  |  |  |  | -1.97% (inactive)
CC(=O)N[C@@H](CS)C(=O)O | inactive | inactive |  | inactive | 56.3 µM (active) and inactive | inactive | inactive | inactive | inactive | inactive | inactive | inactive | -0.291% (inactive)
CCC(=O)/C=C/C1C(C)=CCCC1(C)C (stereo unspecified) | inactive | inactive |  | 34.5 µM (active) | 44.9 µM (active) and 15.9 µM (active) | inactive and 25.2 µM (active) | inactive |  |  | inactive | 31.7 µM (active) | 71.2 µM (active) and 20 µM (active) | 
O=C(Nc1ccccc1SSc1ccccc1NC(=O)c1ccccc1)c1ccccc1 | 24.5 µM (active) and 27.3 µM (active) | inactive |  | 48.8 µM (active) and 30.6 µM (active) | 3.19 µM (active) and 2.52 µM (active) | 8.01 µM (active) and 8.94 µM (active) | inactive |  |  | inactive | 505 nM (active) and 564 nM (active) | 2.01 µM (active) and 5.03 µM (active) | 
O=C(O[C@@H]1Cc2c(O)cc(O)cc2O[C@@H]1c1cc(O)c(O)c(O)c1)c1cc(O)c(O)c(O)c1 | 30.7 µM (active) and 52.5 µM (active) | inactive | 54.6 µM (active) and 29.5 µM (active) | inactive | 50.4 µM (active) and inactive | inactive | inactive |  |  |  |  | 35.7 µM (active) and 48.5 µM (active) | 
Oc1c(Cl)cc(Cl)cc1Sc1cc(Cl)cc(Cl)c1O | 15.4 µM (active) and 62.1 µM (active) and 17.2 µM (active) | inactive | 15.4 µM (active) |  | 71.2 µM (active) and 79.6 µM (active) and inactive | 72.2 µM (active) and inactive | inactive |  |  | inactive |  | inactive | 
COc1ccc(CCN(C)CCCC(C#N)(c2ccc(OC)c(OC)c2)C(C)C)cc1OC (stereo unspecified) |  |  |  |  | inactive | inactive |  |  |  | inactive | inactive |  | 
CCOc1ccc2c(c1)C(C)=CC(C)(C)N2 |  |  |  | 60.8 µM (active) and 54.5 µM (active) |  | 39.7 µM (active) and 31.7 µM (active) | inactive |  |  | 11.2 µM (active) and 10 µM (active) | 7.93 µM (active) and 5.64 µM (active) | 12.6 µM (active) and 17.8 µM (active) | 
CC(C)(c1ccccc1)c1ccc(Nc2ccc(C(C)(C)c3ccccc3)cc2)cc1 |  | inactive |  | inactive | inactive | inactive | inactive |  |  | inactive |  |  | 
O=C1Nc2ccccc2C1(c1ccc(O)cc1)c1ccc(O)cc1 |  | inactive | inactive | 61.1 µM (active) and inactive | 17.8 µM (active) and 9.77 µM (active) | inactive | inactive |  |  |  |  |  | 
CCN(CC)c1ccc2c(C)cc(=O)oc2c1 |  | inactive |  | 54.9 µM (active) and 48.6 µM (active) | 40.2 µM (active) and 31.7 µM (active) | 2.02 µM (active) and 2.83 µM (active) | inactive |  |  | inactive | inactive | 20.2 µM (active) and 31.7 µM (active) | 
CC(COc1ccccc1)N(CCCl)Cc1ccccc1 (stereo unspecified) | inactive | inactive |  |  | 2.27 µM (active) and 2.24 µM (active) and 3.47 µM (active) | inactive | 19.7 µM (active) and 24.5 µM (active) |  |  | 570 nM (active) and 448 nM (active) and 692 nM (active) | 28.6 µM (active) and 22.4 µM (active) and 12.3 µM (active) | inactive | 
CCN(CC)CCOc1ccc(/C(=C(\Cl)c2ccccc2)c2ccccc2)cc1 | 55.6 µM (active) |  | 55.6 µM (active) |  |  |  |  |  |  |  |  |  | 
O=C(O)c1cc(Cl)cc(Cl)c1 | inactive | inactive |  | inactive | inactive |  | inactive |  |  | 35.4 µM (active) |  | inactive | 
